This is a sample that favours compounds with a hit; in the whole collection about 6.4% have one here.
KinaseGlo FLuc: counter-screen: inhibitors of Kinase-Glo firefly luciferase. Kinase-Glo luciferase, ATP luminescence, 8 min. 200,000 compounds, 0.28% hits. Potency, µM (highest dose often 38.3 µM), actives largely listed as inhibitors. Q27757. AID 1379; also: nearly all actives have a fitted effect of over 60% in size
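Substrate mix (final 50 mM imidazole pH 7.2, 50 mM KCl, 7 mM MgCl2, 10 uM ATP, 0.01% Tween 20, 0.05% BSA) plus pin-tool compound, then Kinase-Glo detection mix; 8 min ambient, luminescence read.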
VP16 counter: Gal4-VP16 reporter inhibition counter-screen | Drosophila S2 Gal4-VP16 UAS-luciferase, luminescence, 20 h | Potency, µM (series often up to 53.6 µM), usual class: inhibitors | 310,000 compounds, 3.5% hits | AID 2546;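 also: Gal4-VP16 expression switched on by copper sulfate through the metallothionein promoter; nearly all actives have a fitted effect of over 50% in size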
RORg inh: inhibitors of mouse ROR gamma transcriptional activity; Potency, µM (titrated, usually from 53.6 µM), most hits filed as inhibitors; Drosophila S2 Gal4-RORgamma UAS-luciferase reporter, 20 h; P51450; AID 2551; 310,000 compounds, 5.4% hits; also: nearly all actives have a fitted effect of over 60% in size
Target sequence (P51450 whole entry, looked up, the tested form may be a part): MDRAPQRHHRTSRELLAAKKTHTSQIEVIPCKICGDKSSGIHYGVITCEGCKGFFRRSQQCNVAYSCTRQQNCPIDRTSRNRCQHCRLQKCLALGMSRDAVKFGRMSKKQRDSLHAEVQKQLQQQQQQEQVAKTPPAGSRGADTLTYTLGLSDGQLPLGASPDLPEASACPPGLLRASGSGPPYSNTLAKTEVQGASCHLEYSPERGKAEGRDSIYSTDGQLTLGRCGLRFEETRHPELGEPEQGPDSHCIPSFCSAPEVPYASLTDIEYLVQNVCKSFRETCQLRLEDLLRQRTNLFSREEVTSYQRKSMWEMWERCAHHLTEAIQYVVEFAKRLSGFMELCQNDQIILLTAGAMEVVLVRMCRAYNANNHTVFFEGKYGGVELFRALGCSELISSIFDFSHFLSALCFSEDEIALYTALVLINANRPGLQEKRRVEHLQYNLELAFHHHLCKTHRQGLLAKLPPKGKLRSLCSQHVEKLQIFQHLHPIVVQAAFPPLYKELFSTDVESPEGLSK
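Compounds are pin-transferred onto Drosophila Schneider cells expressing a copper-inducible Gal4–ROR gamma transactivation domain fusion. After 1 hr, copper sulfate is added to 700 uM final; luciferase is read 20 hr later.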
Numbers stand for hits; [ ] = dose if it differs, or a comment. Calls follow the shape of the dose curve; as a rule, active = well fitted curve in the direction sought with a large enough effect; inconclusive = small, poorly fitted or top-dose-only effect, or another doubt; inactive = no such curve, though single readings can be large; an effect the other way counts as inactive or inconclusive.

Screening O=c1c(Cc2ccccc2)c(O)ccn1Cc1ccc2c(c1)OCO2 returned KinaseGlo FLuc inactive, VP16 counter inactive and RORg inh inactive.
For Cc1cc2ccccc2n1CCNC(=O)C(C)Oc1ccccc1 (stereo not drawn) the results were KinaseGlo FLuc inactive, VP16 counter inconclusive and RORg inh 7.08µM.
`O=C1C2C3C=CC(C3)C2C(=O)N1c1ccccc1` (stereo not drawn) gave KinaseGlo FLuc inactive, VP16 counter inactive and RORg inh inactive.
`CCCCCCCCCCCCC/C=C/C(O)C(COP(=O)(O)OCCN)NC(=O)CCCCCCCCCCCCCCCCC` (stereo not drawn) gave VP16 counter inactive and RORg inh inactive.
Screening CCNC(=S)N/N=C(\C)c1ccc2c(c1)OCCO2 returned KinaseGlo FLuc inactive, VP16 counter 7.08µM and RORg inh 2.82µM.
`Cc1cccc(C(=O)NC2CC3CCCC(C2)N3S(=O)(=O)c2ccccc2)c1` (stereo not drawn) gave KinaseGlo FLuc inactive, VP16 counter inactive and RORg inh inactive.
CCOC(=O)c1c(NC(=S)Nc2ccccc2)sc2c1CCN(CCc1ccccc1)C2 was read as KinaseGlo FLuc inactive, VP16 counter inactive and RORg inh inactive.
CC(=O)c1cccc(N=Cc2c(O)ccc3ccccc23)c1 was read as VP16 counter inactive and RORg inh inactive.
Screening COc1cccc(C(=O)Nc2ccccc2N2CCCC2)c1 returned KinaseGlo FLuc inactive, VP16 counter inactive and RORg inh inactive.
For O=C(Nc1cccc(S(=O)(=O)NC2=NCCC2)c1)C1CC(=O)N(c2ccc3c(c2)OCCO3)C1 (stereo not drawn) the results were KinaseGlo FLuc inactive, VP16 counter inactive and RORg inh inconclusive.
C[C@H]1[C@H](C)CC[C@]2(C(=O)O)CC[C@]3(C)C(=CCC4[C@@]5(C)C[C@@H](O)[C@H](O)[C@@](C)(CO)[C@@H]5CC[C@]43C)[C@H]12 (stereo partly drawn) was read as KinaseGlo FLuc inactive, VP16 counter inactive and RORg inh 11µM.
For C/C(CCN1CCCc2nc(C)c(C)cc21)=N\O[C@@H](C)c1cn([C@H](CO)Cc2ccccc2)nn1 the results were VP16 counter inactive[10 µM] and RORg inh inactive[10 µM].
`CCOC(=O)Cc1csc(NC(=O)CSC2=NCCS2)n1` gave VP16 counter inactive and RORg inh inactive.
Screening CCCCCC(CC(=O)O)C(=O)O (stereo not drawn) returned KinaseGlo FLuc inactive, VP16 counter inactive and RORg inh inactive.
For CCCNC(=S)N1CCC(C(=O)c2ccc3c(c2)OCCO3)CC1 the results were KinaseGlo FLuc inactive, VP16 counter inactive[10 µM] and RORg inh inactive.
`COc1cccc(C(=O)NC(=S)Nc2ccccc2N2CCCC2)c1` gave KinaseGlo FLuc inactive, VP16 counter 13µM and RORg inh 4µM.
Screening CN(C)c1ccc(/C=N\NC(=O)c2csnn2)cc1 returned KinaseGlo FLuc inconclusive, VP16 counter 17.8µM and RORg inh inconclusive.
`Cc1c(NC(=O)COC(=O)c2ccc(F)c(S(=O)(=O)N3CCOCC3)c2)c(=O)n(-c2ccccc2)n1C` gave KinaseGlo FLuc inactive, VP16 counter inactive and RORg inh inactive.
For O=c1c2ccccc2nc(-c2ccco2)n1Cc1ccccc1 the results were KinaseGlo FLuc inactive, VP16 counter inconclusive and RORg inh inactive.
Screening Cc1c(C(C)C)c(=O)n(-c2ccc(S(=O)(=O)NC3CCCCC3)cc2)n1C returned VP16 counter 11.2µM and RORg inh inconclusive.
`CCOc1ccc(S(=O)(=O)Nc2nc3ccccc3nc2Cl)cc1` gave VP16 counter inactive and RORg inh inactive.
`Cc1ccc(C)c(CNC(=O)Nc2ccccc2)c1` gave VP16 counter inconclusive and RORg inh inactive.
Screening CN1/C(=C\C(=O)CSc2nncn2C)C(C)(C)c2ccccc21 returned KinaseGlo FLuc inactive, VP16 counter inactive and RORg inh inactive.
For O=C(Nc1nc2n(n1)C(c1ccccc1)CC(c1ccc(Cl)cc1)N2)c1ccco1 (stereo not drawn) the results were KinaseGlo FLuc inactive, VP16 counter 5µM and RORg inh 2.5µM.
For CC1CN(C(=S)NC(=O)c2ccc([N+](=O)[O-])cc2)CC(C)O1 (stereo not drawn) the results were KinaseGlo FLuc inactive, VP16 counter 1.26µM and RORg inh 0.447µM.
Screening CN(C)c1ccc(C(=S)N2CCOCC2)cc1 returned KinaseGlo FLuc inactive, VP16 counter inactive and RORg inh inactive.
`COC(=O)c1ccccc1NC1=C/C(=N\S(=O)(=O)c2cccs2)c2ccccc2C1=O` gave KinaseGlo FLuc inconclusive, VP16 counter inconclusive and RORg inh inactive.
For C#CCN1C(=O)S/C(=C\c2ccc(-c3ccc(Cl)c(C(=O)O)c3)o2)C1=O the results were VP16 counter 1.26µM and RORg inh inactive[1.91 µM].
`CC1(c2ccc([N+](=O)[O-])cc2)NC(=O)NC1=O` (stereo not drawn) gave VP16 counter inactive and RORg inh inactive.
COc1ccccc1-c1cc(C(=O)N/N=C/c2ccoc2)c2ccccc2n1 was read as VP16 counter inconclusive and RORg inh 11µM.
`CCC1=NN(C(=O)c2ccccc2Br)C(O)(c2ccc(Br)cc2)C1` (stereo not drawn) gave KinaseGlo FLuc inactive, VP16 counter inconclusive and RORg inh 8.91µM.
COc1ccc(C(=O)NCCn2ccc3ccccc32)c(OC)c1 was read as KinaseGlo FLuc inactive, VP16 counter inconclusive and RORg inh 10µM.
For CCOC(=O)N1CCC(N(CCOC)C(=S)Nc2cccc(SC)c2)CC1 the results were KinaseGlo FLuc inactive, VP16 counter inactive[10 µM] and RORg inh 20µM.
For Cn1c(-c2ccc3c(c2)OCO3)cnc1NCc1cccc(O)c1 the results were KinaseGlo FLuc inactive, VP16 counter inactive and RORg inh inactive.
`Cc1ccc(NC(=O)NC2CCCCCCC2)cc1` gave VP16 counter inconclusive and RORg inh inactive.
For CN(Cc1c(C(=O)N/N=C/c2cccc(F)c2)nnn1-c1nonc1N)c1ccccc1 the results were VP16 counter inactive and RORg inh inactive.
`CNc1nc(N)c([N+](=O)[O-])c(Nc2ccccc2OC)n1` gave VP16 counter inactive and RORg inh inactive.
`COc1ccc(C(=O)NCc2nnc(SCC(=O)Nc3nc4ccc(C)cc4s3)o2)cc1OC` gave KinaseGlo FLuc inactive, VP16 counter 7.9µM and RORg inh 7.9µM.
For CCNC(=O)NC(=O)C(C)OC(=O)[C@H](C)NS(=O)(=O)c1c(C)c(C)cc(C)c1C (stereo partly drawn) the results were VP16 counter inactive and RORg inh inactive.
`Cc1nc2ccc(C(=O)N/N=C/c3cc([N+](=O)[O-])ccc3O)cc2[nH]1` gave KinaseGlo FLuc inactive, VP16 counter inactive and RORg inh inactive.
For Cc1cc([N+](=O)[O-])nn1CC(=O)Nc1ccc(F)cc1 the results were KinaseGlo FLuc inactive, VP16 counter inactive and RORg inh inactive.
`O=C(Nc1ccccc1C(=O)N/N=C/c1ccco1)c1ccc(Cl)cc1` gave KinaseGlo FLuc 13µM, VP16 counter 4µM and RORg inh 2.8µM.
`O=C(N/N=C\c1cccc([N+](=O)[O-])c1O)C1COc2ccccc2O1` (stereo not drawn) gave KinaseGlo FLuc inactive, VP16 counter 2µM and RORg inh 1.8µM.
For COc1ccc(-c2ncncc2-c2ccccc2)c(O)c1 the results were VP16 counter inactive and RORg inh inactive.
`COc1ccc(C(=O)CC(=O)C(=O)Nc2c(C)cccc2C)cc1` gave VP16 counter 5.62µM and RORg inh 6.31µM.

Source: PubChem (National Center for Advancing Translational Sciences (NCATS))
